Assay results from PubChem BioAssay (Tox21).
Records with an inconclusive call do not appear. A call without a number means that no potency is given here. Activity calls are given as the source filed them. Calls follow the shape of the dose curve; as a rule, active = well fitted activation curve with a large enough effect in the repeat runs; inconclusive = weak or mixed curves; inactive = flat fitted curve, though single readings scatter.

assay: A CellTox Green Cytotoxicity Assay to monitor cytotoxicity in HepG2 cells - 24 hour (AID 1224878); settings: CellTox Green fluorescence; series mostly up to 76.8 µM; also: nearly all actives have a fitted effect of over 45% in size
Source text: National Center for Advancing Translational Sciences [NCATS]
NIH Chemical Genomics Center [NCGC]
U.S. Environmental Protection Agency [EPA]
National Institutes of Environmental Health Sciences [NIEHS]
National Toxicology Program [NTP]
Cell-based models are critical for drug discovery. Determining the natural cytotoxic effects resulting from test compounds is an essential research activity. A CellTox Green Cytotoxicity Assay to monitor cytotoxicity in real time of continues cell culture during 40 hours of the compound treatment was used to screen Tox21 10K library compounds in HepG2 cells. CellTox Green Cytotoxicity Assay is a nonlytic, homogeneous, biofluorescent method to measure cytotoxicity in cell culture after experimental manipulation. The assay system uses a proprietary asymmetric cyanine dye that is excluded from viable cells but preferentially stains the dead cell's DNA. […] Viable cells produce no appreciable increases in fluorescence. Therefore, the fluorescence signal produced by the binding interaction with dead cell DNA is proportional to cytotoxicity.
The mixture of HepG2 cell suspension and reagents were dispensed at 600cells/6 ul/well in 1536-well tissue culture treated black solid bottom plates using a Multidrop dispenser. After the assay plates were incubated at a 37 C/5% CO2 incubator for 5 hours, 23 nL of compounds dissolved in DMSO, positive and negative controls was transferred to the assay plate by a pintool work station. The plates were incubated at 37 C for 40 hours. The fluorescence intensity were measured at 0h, 8h, 16h, 24h, 32h and 40h time points using ViewLux plate reader during compound treatment.
Potency is read from the fitted curve at half-maximal effect.

| SMILES | Potency |
| --- | --- |
| N#CCCN(CCO)CCO | inactive |
| CCCCCCCCCCC(=O)O | inactive |
| CN1CCCN=C1COC(=O)C(O)(c1ccccc1)C1CCCCC1 (stereo not given) | inactive |
| CCCCCCNC(=O)n1cc(F)c(=O)[nH]c1=O | inactive |
| O=C(OCC(O)CO)c1ccccc1Nc1ccnc2cc(Cl)ccc12 (stereo not given) | inactive |
| CCOC(=O)c1ccc(O)c(O)c1 | inactive |
| CN(C)CCC=C1c2ccccc2C=Cc2ccccc21 | 23.9 µM (active) |
| N#CCc1ccc(Cl)cc1Cl | inactive |
| CCC(OCCCOC)OC(C)=O (stereo not given) | inactive |
| O=c1[nH]c2ccc(Cl)cc2o1 | inactive |
| OCCOCC#CCOCCO | inactive |
| O=c1[nH]ncc2ccccc12 | inactive |
| CCOC(=O)[C@H](CCc1ccccc1)N[C@@H](C)C(=O)N(CC(=O)O)C1Cc2ccccc2C1 | inactive |
| CCCCCCCCC(CCCCCC)C(=O)O (stereo not given) | 61.6 µM (active) |
| CCCCN(CCCC)C(C(N)=O)c1ccc(OC)cc1 (stereo not given) | inactive |
| CCOC(=O)c1ccccc1C(=C1C=C(Br)C(=O)C(Br)=C1)c1cc(Br)c(O)c(Br)c1 | inactive |
| CCOC(=O)/C=C/C(=O)OCC | inactive |
| CC(CN(C)C)C(C)(O)Cc1ccc(Cl)cc1 (stereo not given) | inactive |
| Clc1ccc(Nc2nnc(Cc3ccncc3)c3ccccc23)cc1 | inactive |
| O=C(O)CCC(=O)C(=O)O | inactive |

| SMILES | Potency |
| --- | --- |
| CN1CC(=O)N2[C@H](c3ccc4c(c3)OCO4)c3[nH]c4ccccc4c3C[C@@H]2C1=O | inactive |
| O=C1Cc2cc(Cl)ccc2N1 | inactive |
| C[C@@H]1CC(=O)NN=C1c1ccc(NN=C(C#N)C#N)cc1 | inactive |
| CCCCCCCCCCCCCCN(CCO)CCO | 24.5 µM (active) |
| CCC(C)COC(=O)CC(C)C (stereo not given) | 54.9 µM (active) |
| CCCCCCCCN | inactive |
| O=[N+]([O-])c1ccc(Nc2ccc(Nc3ccccc3)c(S(=O)(=O)O)c2)c([N+](=O)[O-])c1 | inactive |
| Cc1ccccc1N=C(N)Nc1ccccc1C | inactive |
| CC(=O)OCC(=O)NCCCOc1cccc(CN2CCCCC2)c1 | inactive |
| C/C=C\C/C=C/CCCCCCCCOC(C)=O | inactive |
| Clc1cc(Cl)nc(Cl)n1 | inactive |
| CCOC(=O)OC(C)OC(=O)[C@@H]1N2C(=O)[C@@H](NC(=O)[C@H](N)c3ccccc3)[C@H]2SC1(C)C (stereo not given in full) | inactive |
| C/C=C(/C(=C/C)c1ccc(O)cc1)c1ccc(O)cc1 | 16.9 µM (active) |
| C=CC(=O)[O-].C=CC(=O)[O-].[Zn+2] | inactive |
| C[C@H]1c2cccc(O)c2C(O)=C2C(=O)[C@]3(O)C(O)=C(C(N)=O)C(=O)[C@@H](N(C)C)[C@@H]3[C@@H](O)[C@@H]21 | inactive |
| CN1CCCC(n2nc(Cc3ccc(Cl)cc3)c3ccccc3c2=O)CC1 (stereo not given) | 23.9 µM (active) |
| Nc1cccc2c1CN(C1CCC(=O)NC1=O)C2=O (stereo not given) | inactive |
| CCCCCCCCCI | inactive |
| CCCC(=O)C(=O)O | inactive |
| COC(=O)CCS | inactive |
